# Screens from PubChem BioAssay.
# An excerpt weighted towards active compounds, which were near 4.5% of everything screened.
# TIM10 inh: growth inhibitors of isogenic TIM10 control yeast, primary screen, counter-screen for tim10-1 yeast inhibitor project, luminescence, uHTS; S. cerevisiae TIM10 strain growth, BacTiter-Glo luminescence, 24 h; inhibition, % at 10 µM; 330,000 compounds, 1.4% hits; AID 463195, 2010;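 active = inhibition of 40% or more at the single tested concentration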;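 note: wild-type TIM10 isogenic control strain grown at permissive 25 °C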
# SKKanGAS inh: S. pyogenes SKKanGAS growth inhibitors in kanamycin, primary screen, streptokinase expression inhibitor project, SKKanGAS strain, BacTiter-Glo luminescence; 6 h; inhibition, % at 7.5 µM; 300,000 compounds, 1.3% hits;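 active = mean replicate score, as percent of positive control median, at least 50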;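 note: strain carries kanamycin resistance gene driven by streptokinase promoter and grows in 40 µg/ml kanamycin; loss of luminescence reflects streptokinase promoter inhibition or plain growth inhibition; 0% = median of DMSO wells and 100% = positive control at its reference dose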
# PfHsp90 set2: growth inhibition of PfHsp90-expressing yeast, primary screen, antimalarial PfHsp90 inhibitor project, S. cerevisiae, BacTiter-Glo luminescence, single point, set 2; 310,000 compounds, 0.32% hits; AID 504621, 2011; BacTiter-Glo ATP, 48 h; yeast lacking PDR1 and PDR3 efflux regulators; inhibition, % at 9.4 µM;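 active = every replicate shows inhibition above about 80%, whatever the replicate mean, limit read from the data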;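 note: 0% = DMSO neutral controls and 100% = 20 µM radicicol positive controls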
# NALP3 yeast inh: NALP3 inflammasome inhibitors in reconstituted yeast, primary screen, luminescence, uHTS. Yeast reconstituted NLRP3/ASC/caspase-1, beta-gal luminescence, 24 h. inhibition, % at 10 µM. 330,000 compounds, 0.39% hits;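 active = inhibition of 50% or more; inactive = inhibition below 50%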;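 note: plate controls were induced DMSO wells for no effect and uninduced yeast grown without galactose for full effect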
# tim10-1 inh: growth inhibitors of tim10-1 mutant yeast, primary screen, luminescence, uHTS; 330,000 compounds, 2.2% hits; inhibition, % at 20 µM; S. cerevisiae tim10-1 ts strain growth, BacTiter-Glo, 24 h;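 active = inhibition of at least 40%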;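 note: mutant grown at 25 °C; 0% = DMSO wells with yeast and 100% = wells holding no yeast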
# tim23-1 inh: growth inhibitors of tim23-1 mutant yeast, primary screen, luminescence, uHTS; S. cerevisiae tim23-1 growth, BacTiter-Glo luminescence, 24 h; 330,000 compounds, 1.3% hits; AID 463212, 2010; inhibition, % at 20 µM;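 active = growth inhibition of the mutant yeast at or above 50%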;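 note: temperature-sensitive mutant grown at 25 °C; plate controls were DMSO-treated mutant yeast for no effect and medium wells lacking yeast for full effect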
# * hit, by the source's call; . = not tested or not shown.
SMILES,TIM10 inh,SKKanGAS inh,PfHsp90 set2,NALP3 yeast inh,tim10-1 inh,tim23-1 inh
Cc1cc2nn(-c3cccc4ccccc34)nc2cc1N,22.4,-1.8,-17.8,1.8,25.5,27.9
Cc1ccc(Cn2c(Cc3ccccc3)nc3ccccc32)cc1,33.6,68.5*,-41.8,36.1,31.5,41.2
O=[N+]([O-])c1ccc(Cl)c2cccnc12,-6.8,-2.3,-0.8,13.2,7.9,4.8
CCC(=O)Nc1nc2ccccc2n1Cc1ccccc1Cl,24.5,63.1*,-12.1,10.9,8.7,6.1
Cc1nc(C)c(C(=O)N/N=C/c2cc(Br)ccc2O)s1,34.6,90.6*,-17.9,14.4,4.0,39.1
CN1C(=O)C(=O)/C(=C(/O)c2ccc(Br)cc2)C1c1ccccc1F (stereo not given),-17.1,0.3,-12.0,-2.4,2.3,-7.1
O=C1N/C(=N\c2ccccn2)SC1Cc1ccc(Cl)cc1 (stereo not given),-4.3,50.1*,3.4,6.2,8.1,-10.4
CC(=O)N(C)c1ccc(OCC(O)Cn2c3ccc(Cl)cc3c3cc(Cl)ccc32)cc1 (stereo not given),39.2,64.9*,97.7*,10.4,38.7,23.7
COc1ccccc1NC(=O)c1ccc(NC(=O)c2cc3c(s2)CCC3)cc1,0.8,73.1*,9.4,18.3,9.2,-1.3
C=C(C)COc1ccc(-c2nc(N)ncc2-c2ccc(Br)cc2)c(O)c1,26.1,96.4*,-62.7,10.3,-40.2,22.8
CCOC(=O)[C@H]1[C@H]2COc3ccc(OC)cc3[C@@H]2N2C(=O)CN(CCc3c[nH]c4ccccc34)C(=O)[C@@]12C,-1.0,.,-20.2,-1.0,-5.7,2.0
COc1ccc(Br)cc1/C=C/c1ccc2cccc(O)c2n1,1.9,100.3*,4.1,0.2,15.7,20.9
Cc1cc(/C=C(\C#N)C(=O)NC2CC2)c(C)[nH]1,-2.1,-0.3,-1.5,5.7,2.1,1.7
Cc1ccc(O)c(/C=N/NC(=O)Cc2ccc(Cl)cc2)c1,0.4,97.1*,0.1,30.3,-1.1,16.3
O=C(Nc1nnc(-c2ccc3c(c2)CCCC3)o1)c1c(F)cccc1F,10.0,94.9*,-22.0,-3.2,13.3,37.4
COc1ccccc1/C=C1\SC(=S)N(CCC(=O)NNC(=O)c2ccccc2O)C1=O,18.4,51.9*,29.2,12.0,18.7,13.8
Cc1c(CCC(=O)O)c(=O)oc2cc3occ(-c4ccc(Cl)cc4)c3cc12,21.5,62.9*,-17.2,20.4,19.4,18.4
Cc1nc(NCCc2ccc(S(N)(=O)=O)cc2)c2c3c(sc2n1)CCC3,9.4,-9.5,-2.7,-6.5,4.8,-5.8
O=C(CSc1n[nH]c(=O)[nH]c1=O)N/N=C/c1ccccc1O,-6.8,9.4,-6.4,4.0,12.7,1.5
Cc1cccc(N2C(=O)CN(Cc3sccc3C)C2=S)c1,30.5,-5.8,-17.4,15.6,21.3,39.7
COc1ccc(N2CCN(C(=O)Cn3cncn3)CC2)cc1,-22.1,-2.4,5.3,0.2,3.2,1.1
COc1ccccc1/C=C/C(=O)NC(=S)N1CCN(C)CC1,-4.0,.,9.1,10.9,10.7,-4.2
CN(C)c1ccc(CN(C(=O)c2ccc(Cl)c([N+](=O)[O-])c2)C2CCS(=O)(=O)C2)cc1 (stereo not given),-8.6,3.3,-15.8,10.3,0.2,6.3
CCOc1ccc(NC(=O)/C(C=Nc2ccccc2)=C(\C)O)cc1,-36.1,20.8,-61.6,12.1,-69.1,15.9
COc1ccc(N2CC(C(=O)N[C@@H](C)C(=O)NC3CCCCC3)CC2=O)cc1 (stereo not given in full),4.2,-0.2,-24.9,5.8,-3.5,0.7
SMILES,TIM10 inh,SKKanGAS inh,PfHsp90 set2,NALP3 yeast inh,tim10-1 inh,tim23-1 inh
COc1ccc(C(=O)NCC(=O)OCC(=O)NC23CC4CC(CC(C4)C2)C3)cc1,18.9,.,-5.5,18.3,19.0,31.3
Cc1ccc(Nc2ncccc2C(=O)O)cc1C,1.8,-2.4,4.0,5.8,-8.1,-11.9
CCOC(=O)c1cnc(-n2nc(C)cc2C)nc1N1CC(C)OC(C)C1 (stereo not given),-10.6,25.7,-2.6,4.6,30.7,30.9
O=C(Nc1nc2ccccc2n1Cc1ccccc1)c1ccco1,-2.4,55.4*,-50.8,6.1,-1.8,7.8
CC(On1nnc2ccccc21)C(=O)N1CCN(Cc2ccccc2)CC1 (stereo not given),1.2,.,-2.5,11.1,20.6,8.0
O=C(NCc1ccccn1)c1nc(Cn2ccc([N+](=O)[O-])n2)no1,17.4,3.1,0.8,17.5,11.3,16.2
CCCCSc1nc(C)cc(SCC(=O)N/N=C/c2cccc(OC)c2O)n1,20.0,69.8*,-9.3,24.7,19.0,25.6
CCCC(Oc1ccc(Br)cc1)c1nc2c3cc(OC)c(OC)cc3nc(=S)n2[nH]1 (stereo not given),-22.8,100.1*,-35.3,22.3,39.5,18.7
O=C(CCc1ccccc1)Nc1nnc(-c2ccc3c(c2)OCCO3)o1,-1.7,9.8,3.9,0.7,3.1,7.6
CCN(CC)c1ccc(S(=O)(=O)N2CCOCC2)cc1NC(=O)CN1C(=O)NC2(CCC(C)CC2)C1=O (stereo not given),0.9,-6.0,3.9,4.7,7.2,-10.8
Cc1nnc(SCC2=C(C(=O)O)N3C(=O)C(NC(=O)Cn4ncc(Cl)c4C)C3SC2)s1 (stereo not given),3.8,105.6*,-13.2,9.5,2.8,3.3
CC(=O)NC12CC3CC(C1)CC(C(=O)Oc1ccc(N(C)S(=O)(=O)c4cc(C)ccc4C)cc1)(C3)C2,-4.8,-8.5,-1.1,11.0,-0.4,-11.8
Cc1cccc(/C=C2\Sc3ccc(C(=O)N4CCC(C)CC4)cc3N(C)C2=O)c1,8.6,76.1*,-29.8,21.8,29.5,22.2
Cc1ccc(N(C(C)C(=O)N2CCOCC2)S(C)(=O)=O)cc1C (stereo not given),-5.4,-3.9,9.3,20.3,10.8,8.1
Cc1ccc(N2CC(C(=O)Nc3ccc(S(=O)(=O)NCC4CCCO4)cc3)CC2=O)cc1C (stereo not given),-4.7,-0.4,23.5,4.2,-5.6,8.7
COC(=O)C(Nc1ccccc1Cl)(c1cc(C)c(O)c(C)c1)C(F)(F)F (stereo not given),7.7,88.4*,-17.4,-3.8,5.6,23.5
O=C(CCOc1ccccc1)Nc1ccnn1C1CCN(Cc2ccc(F)cc2)CC1,6.3,1.3,5.2,10.0,13.4,17.4
CCOc1ccc(NC(=O)CC(Cc2cc(C)cc(C)c2)C(=O)O)cc1 (stereo not given),-8.7,0.5,-4.8,4.0,4.3,5.5
COc1ccc(C2c3ccsc3CCN2C(=O)C(C)(C)C)cc1 (stereo not given),9.8,50.3*,-24.6,-25.3,16.2,30.4
